According to PubChem BioAssay AID493231 (Broad Institute, 2011):
Entries with a potency or affinity are not part of this list. Values without a mark were called inactive. The rule behind the calls is not given here.

Each molecule was assayed against Acyl-homoserine lactone acylase PvdQ (Pseudomonas aeruginosa (strain ATCC 15692 / DSM 22644 / CIP 104116 / JCM 14847 / LMG 12228 / 1C / PRS 101 / PAO1)) (UniProt Q9I194) (assay: P. aeruginosa PvdQ acylase inhibitors, dose response, biochemical, fluorescence, plate reader and imaging, cherry-picks (AID 493231;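 note: 0% = neutral control wells and -100% = reference inhibitor wells; more negative values mean stronger inhibition of the acylase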)). Settings: purified PvdQ acylase, fluorogenic substrate; series mostly up to 10 µM; activity change, negative = inhibition: at the top concentration.
Sequence of Acyl-homoserine lactone acylase PvdQ (Pseudomonas aeruginosa (strain ATCC 15692 / DSM 22644 / CIP 104116 / JCM 14847 / LMG 12228 / 1C / PRS 101 / PAO1)) (Q9I194 whole entry, looked up): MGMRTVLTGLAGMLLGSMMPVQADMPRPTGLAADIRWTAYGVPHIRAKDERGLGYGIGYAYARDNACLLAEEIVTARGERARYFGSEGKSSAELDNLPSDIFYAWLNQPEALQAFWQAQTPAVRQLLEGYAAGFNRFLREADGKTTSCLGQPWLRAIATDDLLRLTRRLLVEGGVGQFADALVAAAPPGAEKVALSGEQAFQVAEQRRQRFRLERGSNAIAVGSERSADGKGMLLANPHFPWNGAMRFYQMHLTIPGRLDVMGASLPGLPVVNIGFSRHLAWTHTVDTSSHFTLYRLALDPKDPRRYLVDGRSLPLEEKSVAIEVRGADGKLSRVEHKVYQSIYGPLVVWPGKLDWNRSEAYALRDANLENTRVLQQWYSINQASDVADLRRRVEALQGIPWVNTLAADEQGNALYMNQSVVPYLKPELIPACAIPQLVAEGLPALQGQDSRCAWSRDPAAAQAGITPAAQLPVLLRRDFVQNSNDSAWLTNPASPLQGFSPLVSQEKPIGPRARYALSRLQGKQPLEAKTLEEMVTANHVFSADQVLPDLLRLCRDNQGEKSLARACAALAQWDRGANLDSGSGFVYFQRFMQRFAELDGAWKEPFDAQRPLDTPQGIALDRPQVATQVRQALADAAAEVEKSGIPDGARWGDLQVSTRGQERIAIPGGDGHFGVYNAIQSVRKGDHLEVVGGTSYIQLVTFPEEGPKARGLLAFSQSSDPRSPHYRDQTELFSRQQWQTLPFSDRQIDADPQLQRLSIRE

SMILES | activity change, negative = inhibition [unspecified]
N#Cc1cc([N+](=O)[O-])ccc1Oc1cccc(/C=N/NC(=O)c2cccc(Cl)c2)c1 | 0.613
CCOc1ccccc1NC(=S)N1CCC(NC(=O)NC23CC4CC(CC(C4)C2)C3)CC1 | 0.032
COCCCNC(=O)CC1C[C@H](C(=O)N2CCCCC2)[C@@]2(CCc3ccccc3)c3[nH]c4ccc(OC)cc4c3CCN2C1=O (stereo not given in full) | -1.87
COc1ccc(CCNC(=O)/C(C#N)=C/c2ccc(OCC(=O)NCC3CCCO3)cc2)cc1OC (stereo not given) | 10.4
O=C(COc1ccccc1)OCC(=O)c1ccc(S(=O)(=O)N2CCCCC2)cc1 | 7.39
C(=C\c1nnc(-c2cccs2)o1)/c1ccccc1 | -18.1
COCC(=O)N1CCC(Oc2ccc(C(=O)NCCc3ccncc3)cc2)CC1 | -8
O=C(CSc1n[nH]c(=O)n1Cc1ccco1)c1ccc2c(c1)OCCO2 | 12.8
S=C(NCc1ccc2c(c1)OCO2)Nc1ccc2nsnc2c1 | 10.7
Cc1ccccc1NC(=O)Cn1nc(-c2ccccc2)nc1-c1ccccc1 | 2.91
O=C1CCC(=O)N1CCSC(=S)N1CCSCC1 | -0.632
CCOC(=O)c1ccc(Nc2ncccc2[N+](=O)[O-])cc1 | 4.71
Cc1cc(NC(=O)Nc2ccc(F)c(Cl)c2)no1 | 9.33
O=C1CC(c2ccccc2)Cc2nc(NC3CC3)ncc21 (stereo not given) | 8.35
Cc1ccc2[nH]c(=O)c3cc(C(=O)NC(C)C)sc3c2c1 | -10
Cc1ccc(-n2c(C)cn(C(=O)c3ccccc3)c2=S)cc1 | 8.55
CCOc1ccc(NC(=S)NCc2cccnc2)cc1 | 4.97
O=C(Nc1cccc(NC(=O)c2sc3ccccc3c2Cl)c1)c1ccco1 | 9.49

SMILES | activity change, negative = inhibition [unspecified]
CC(Sc1nnc(-c2ccccc2F)n1C)C(=O)NC1CCCCC1 (stereo not given) | 1.43
c1ccc(CCc2ccccn2)cc1 | 1.66
CCOC(=O)C(Oc1ccc(=O)[nH]n1)C(C)=O (stereo not given) | -0.403
Cc1cc(C)cc(NC(=O)C(OC(=O)c2cccs2)c2ccccc2)c1 (stereo not given) | -99.4
CCN(c1ccc(NC(=O)CCNC(=O)c2ccco2)cc1)C(C)C | -9.22
COc1ccc(NC(=O)C(c2cc3c(cc2[N+](=O)[O-])OCO3)N2CCN(C=O)CC2)cc1 (stereo not given) | 3.27
CCC(=O)N1N=C(c2ccc(C)o2)CC1c1ccc(N(C)C)cc1 (stereo not given) | 4.82
CS(=O)(=O)N1CCN(C(=O)Nc2ccccc2)CC1 | -6.79
CC(=O)Nc1nc(-c2ccc(Cl)cc2)ns1 | 4.38
O=C(CCc1c[nH]c2ccccc12)N/N=C/c1ccc2c(c1)OCO2 | 13.2
Cc1cc(C(=O)Nc2ccc(F)c(Cl)c2)on1 | -12.7
O=C1N(c2ccccc2)C[C@@H]2C[C@@H](c3cc4ccccc4o3)N3CCC[C@@]123 | 5.69
Cc1cc(NC(=O)c2ccc(Br)c([N+](=O)[O-])c2)no1 | 7.95
COC(=O)C1CCN(C2CC(=O)N(c3cc(C)cc(C)c3)C2=O)CC1 (stereo not given) | -1.56
O=C(O)c1cc2nccc(-c3ccco3)n2n1 | -104
CCOC(=O)CSc1nnc(-c2ccc(S(=O)(=O)N3CCC(C)CC3)cc2)o1 | 8.29
Cc1ccc2nc(-c3ccc(NS(=O)(=O)c4ccc(F)cc4)cc3)sc2c1 | 30.7
